{"source": "PubChem BioAssay (EPA / NIEHS)", "note": "Several values for one entry are separate records, joined by “and”; a condition that tells them apart may be missing. Equal values may be shown once. Records with an inconclusive call do not appear. Some structures have more than one record in an assay (separate samples or runs), and their calls can disagree. Activity calls are given as the source filed them. How the source made its calls: active means hit-call score of the fitted dose curve at least 0.9, where 1 is the maximum; inconclusive means response in the unintended direction; inactive means score below 0.9.", "data": [{"molecular_target": "Estrogen receptor (Homo sapiens) (UniProt P03372)", "sequence (P03372 whole entry, looked up, the tested form may be a part)": "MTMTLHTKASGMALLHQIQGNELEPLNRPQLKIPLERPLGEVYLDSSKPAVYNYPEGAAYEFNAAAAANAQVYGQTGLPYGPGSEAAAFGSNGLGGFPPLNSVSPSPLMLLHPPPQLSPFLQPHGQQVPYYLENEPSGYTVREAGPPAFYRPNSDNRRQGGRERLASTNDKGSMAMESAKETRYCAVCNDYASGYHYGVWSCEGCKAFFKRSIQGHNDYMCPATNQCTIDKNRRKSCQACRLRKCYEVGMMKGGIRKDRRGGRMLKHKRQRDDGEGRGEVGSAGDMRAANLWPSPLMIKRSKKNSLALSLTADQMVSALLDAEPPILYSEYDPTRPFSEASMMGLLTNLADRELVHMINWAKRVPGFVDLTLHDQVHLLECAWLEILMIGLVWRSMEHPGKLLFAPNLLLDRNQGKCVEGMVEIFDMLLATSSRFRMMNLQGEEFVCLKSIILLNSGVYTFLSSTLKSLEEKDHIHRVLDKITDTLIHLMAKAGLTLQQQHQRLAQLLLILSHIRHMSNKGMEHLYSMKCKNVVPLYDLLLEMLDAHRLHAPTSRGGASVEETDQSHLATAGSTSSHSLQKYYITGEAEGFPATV", "assay": "OT_ER_ERaERa_0480: Odyssey Thera (OT) 8-hour HEK293T Protein-Complementation Assay for Estrogen Receptor-alpha/-alpha Homodimer (AID 2283351);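 further: rise in fluorescence from reassembled reporter fragments on ERα LBD homodimer in nucleus or whole cell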", "procedure,_shortened": "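Cells were treated for 8 hours, then imaged on a laser scanning plate cytometer. Complementation of reporter fragments fused to the human ERα ligand-binding domain (residues 310-547) in HEK293T gave fluorescence, and gain of signal over vehicle was fitted.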", "values": [{"compound": "CCCCCCCc1ccc(O)cc1", "AC50": "26.1 µM (active) and 23.4 µM (active) and 23.6 µM (active)", "outcome": "inactive"}, {"compound": "Nc1ccc(Cl)cc1", "outcome": "inactive"}, {"compound": "O=C(O)CF", "outcome": "inactive"}, {"compound": "Cc1ccc(O)cc1C", "outcome": "inactive"}, {"compound": "CCOC(=O)c1ccccc1N", "outcome": "inactive"}, {"compound": "O=C(O)C1C(C(=O)O)C2(Cl)C(Cl)=C(Cl)C1(Cl)C2(Cl)Cl", "note": "(configuration not stated)", "outcome": "inactive"}, {"compound": "CCNc1nc(Cl)nc(NC(C)(C)C)n1", "outcome": "inactive"}, {"compound": "CCCCC(CC)COP(=O)(Oc1ccccc1)Oc1ccccc1", "note": "(configuration not stated)", "outcome": "inactive"}, {"compound": "CCCCOCC1CO1", "note": "(configuration not stated)", "outcome": "inactive"}, {"compound": "CCC(C)(C)c1ccc(O)cc1", "AC50": "8.61 µM (active)"}, {"compound": "O=P1(N(CCCl)CCCl)NCCCO1", "note": "(configuration not stated)", "outcome": "inactive"}, {"compound": "O=S(=O)(c1ccc(O)cc1)c1ccc(O)cc1", "AC50": "36.7 µM (active)"}, {"compound": "O=[N+]([O-])c1ccccc1", "outcome": "inactive"}, {"compound": "ClC(Cl)(Cl)c1ccccc1", "outcome": "inactive"}, {"compound": "O=P(Oc1ccccc1)(Oc1ccccc1)Oc1ccccc1", "AC50": "12.1 µM (active)"}, {"compound": "CCOP(=S)(Oc1ccc([N+](=O)[O-])cc1)c1ccccc1", "note": "(configuration not stated)", "AC50": "14.8 µM (active)"}, {"compound": "CCCCN(CCCC)SN(C)C(=O)Oc1cccc2c1OC(C)(C)C2", "outcome": "inactive"}, {"compound": "CCOP(=S)(OCC)SCSCC", "outcome": "inactive"}, {"compound": "CCCCc1ccccc1", "outcome": "inactive"}, {"compound": "COC(N)=O", "outcome": "inactive"}, {"compound": "c1nc[nH]n1", "outcome": "inactive"}, {"compound": "CC1(C)CN=C(NN=C(/C=C/c2ccc(C(F)(F)F)cc2)/C=C/c2ccc(C(F)(F)F)cc2)NC1", "outcome": "inactive"}, {"compound": "c1ccc2c(c1)Nc1ccccc1S2", "outcome": "inactive"}, {"compound": "CCCCN(CC)C(=O)SCCC", "outcome": "inactive"}, {"compound": "O=NN1CCCC1", "outcome": "inactive"}, {"compound": "O=S1(=O)OCC2C(CO1)C1(Cl)C(Cl)=C(Cl)C2(Cl)C1(Cl)Cl", "note": "(configuration not stated)", "outcome": "inactive"}]}]}
